The record followed here is PubChem BioAssay.

Assay [1] in a line: antimalarial activity against Dd2 strain (AID 2302;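 active = growth inhibition above 50% at the single 2 µM test dose, taken to imply half-maximal potency below 2 µM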;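 note: 0% = DMSO untreated growth and 100% = chloroquine plus artemisinin killed control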). Particulars: P. falciparum Dd2 in RBCs, LDH growth readout, 72 h; at 2 µM; active compounds read high.
The nature of assay [2]: human hepatoma cell viability loss – ATP luminescence, cytotoxicity control for P. falciparum antimalarial project, primary screen (AID 2303;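 active = inhibition above 50%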;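 note: 0% = DMSO wells and 100% = digitonin-killed cells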). Particulars: HepG2 viability, 24-48 h, at 10 µM, active compounds read high.
Assay [3] deals with L-lactate dehydrogenase (Plasmodium falciparum (isolate CDC / Honduras)) (UniProt Q27743). Nature of the assay: PfLDH activity inhibition – cell lysate, 3D7 strain, counter-screen for P. falciparum growth inhibition project (AID 2304).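 Note: 0% = vehicle and 100% = reference inhibitor.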 Particulars: P. falciparum 3D7 crude extract, LDH APAD/NBT absorbance; at 2 µM; active compounds read high.
The nature of assay [4]: inhibition of 3D7 malaria parasite growth – strain 3D7 (AID 2306).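 Note: 0% = DMSO wells and 100% = chloroquine plus artemisinin control wells.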 Particulars: P. falciparum 3D7 erythrocytic growth, LDH absorbance, 72 h; at 2 µM; active compounds read high.
Assay [5] deals with Calcium-dependent protein kinase 1 (Plasmodium falciparum (isolate 3D7)) (UniProt P62344). Nature of the assay: PfCDPK1 kinase inhibitors, biochemical, TCAMS library (AID 1159585; cut-off not given, nearly all actives have IC50 up to about 0.98 µM;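 note: inhibitors leave more ATP so luminescence rises with inhibition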). Particulars: recombinant PfCDPK1, Kinase-Glo ATP depletion luminescence.
The target in assay [6] is Plasmodium falciparum protein kinase 6 (PK6, PF3D7_1337100) (UniProt Q8IDW1). Description: PfPK6 kinase inhibitors, biochemical, TCAMS library (AID 1159586). Particulars: recombinant PfPK6, Kinase-Glo ATP depletion luminescence.
Assay [7] concerns the target Protein kinase 7 (PK7), Plasmodium falciparum 3D7 (PF3D7_0213400) (UniProt Q7YTF7). Nature of the assay: inhibition of Plasmodium PK7 catalytic activity – biochemical, TCAMS antimalarial set, Kinase-Glo luminescence (AID 1159587). Particulars: recombinant PfPK7, Kinase-Glo ATP depletion luminescence.
The target in assay [8] is Calcium-dependent protein kinase 4 (Plasmodium falciparum (isolate 3D7)) (UniProt Q8IBS5). Nature of the assay: PfCDPK4 kinase inhibitors, biochemical, TCAMS library (AID 1159588; cut-off not given, nearly all actives have IC50 up to about 0.91 µM). Particulars: recombinant PfCDPK4, Kinase-Glo ATP depletion luminescence.

A number with no mark means an inactive call. For some of these results: Entries with a potency or affinity are not part of this list. Calls of active or inactive are those of the source. Unless noted, the rule behind the calls is not given here.

Chain of Protein kinase 7 (PK7), Plasmodium falciparum 3D7 (PF3D7_0213400) (Q7YTF7 1-343): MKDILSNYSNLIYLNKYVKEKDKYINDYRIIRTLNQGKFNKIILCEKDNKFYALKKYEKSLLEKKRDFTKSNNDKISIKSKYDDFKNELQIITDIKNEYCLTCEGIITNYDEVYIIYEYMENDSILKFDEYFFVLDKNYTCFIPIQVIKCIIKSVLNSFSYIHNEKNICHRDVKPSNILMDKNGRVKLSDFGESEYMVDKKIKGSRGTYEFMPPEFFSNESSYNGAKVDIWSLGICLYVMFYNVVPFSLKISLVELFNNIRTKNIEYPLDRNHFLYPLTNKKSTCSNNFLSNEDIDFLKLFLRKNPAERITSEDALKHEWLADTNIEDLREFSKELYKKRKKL
Chain of L-lactate dehydrogenase (Plasmodium falciparum (isolate CDC / Honduras)) (Q27743 whole entry, looked up): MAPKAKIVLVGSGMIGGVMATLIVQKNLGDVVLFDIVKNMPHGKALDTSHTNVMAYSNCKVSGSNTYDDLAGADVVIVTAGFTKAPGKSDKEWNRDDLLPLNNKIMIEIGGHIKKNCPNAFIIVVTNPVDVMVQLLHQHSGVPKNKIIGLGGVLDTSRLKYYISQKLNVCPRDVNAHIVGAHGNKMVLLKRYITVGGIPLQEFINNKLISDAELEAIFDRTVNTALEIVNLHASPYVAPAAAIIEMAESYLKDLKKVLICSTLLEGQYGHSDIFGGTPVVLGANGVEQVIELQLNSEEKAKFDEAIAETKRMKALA
Chain of Calcium-dependent protein kinase 4 (Plasmodium falciparum (isolate 3D7)) (Q8IBS5 whole entry, looked up): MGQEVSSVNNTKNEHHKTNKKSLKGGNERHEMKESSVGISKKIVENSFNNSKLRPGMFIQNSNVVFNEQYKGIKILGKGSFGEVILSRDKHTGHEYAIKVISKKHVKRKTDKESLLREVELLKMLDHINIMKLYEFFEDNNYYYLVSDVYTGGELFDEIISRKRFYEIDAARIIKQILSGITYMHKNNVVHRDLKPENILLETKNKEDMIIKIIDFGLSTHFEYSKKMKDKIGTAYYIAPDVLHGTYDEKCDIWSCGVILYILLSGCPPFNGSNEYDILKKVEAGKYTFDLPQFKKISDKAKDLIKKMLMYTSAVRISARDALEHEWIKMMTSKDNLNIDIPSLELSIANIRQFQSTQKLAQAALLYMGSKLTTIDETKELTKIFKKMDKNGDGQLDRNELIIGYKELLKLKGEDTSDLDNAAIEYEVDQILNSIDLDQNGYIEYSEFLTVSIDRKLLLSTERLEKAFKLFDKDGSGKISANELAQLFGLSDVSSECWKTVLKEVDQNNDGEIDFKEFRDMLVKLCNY
Chain of Plasmodium falciparum protein kinase 6 (PK6, PF3D7_1337100) (Q8IDW1 1-305): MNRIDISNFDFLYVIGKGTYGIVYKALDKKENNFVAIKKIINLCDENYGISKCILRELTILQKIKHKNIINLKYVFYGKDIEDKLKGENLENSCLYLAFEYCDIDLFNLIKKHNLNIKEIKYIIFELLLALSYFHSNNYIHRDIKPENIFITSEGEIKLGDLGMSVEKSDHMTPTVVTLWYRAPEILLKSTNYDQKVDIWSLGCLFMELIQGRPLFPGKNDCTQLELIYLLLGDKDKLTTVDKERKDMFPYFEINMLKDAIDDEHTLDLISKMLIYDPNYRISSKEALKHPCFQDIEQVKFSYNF
Chain of Calcium-dependent protein kinase 1 (Plasmodium falciparum (isolate 3D7)) (P62344 whole entry, looked up): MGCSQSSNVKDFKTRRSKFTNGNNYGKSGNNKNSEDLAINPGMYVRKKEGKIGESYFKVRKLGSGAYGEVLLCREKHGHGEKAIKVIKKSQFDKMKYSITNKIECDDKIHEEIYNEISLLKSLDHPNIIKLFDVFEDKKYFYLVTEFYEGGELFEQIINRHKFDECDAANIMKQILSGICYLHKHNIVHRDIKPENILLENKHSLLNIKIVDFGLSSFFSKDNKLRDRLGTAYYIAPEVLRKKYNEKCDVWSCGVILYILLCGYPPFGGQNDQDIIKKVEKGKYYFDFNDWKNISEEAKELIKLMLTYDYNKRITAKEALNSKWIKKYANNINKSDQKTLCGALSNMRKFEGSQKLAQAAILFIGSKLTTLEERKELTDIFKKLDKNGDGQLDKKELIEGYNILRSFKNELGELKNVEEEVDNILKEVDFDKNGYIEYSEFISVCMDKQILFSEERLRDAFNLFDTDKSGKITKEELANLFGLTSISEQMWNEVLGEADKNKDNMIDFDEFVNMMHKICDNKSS

For the compound `CC(=O)Nc1ccc(Nc2cc(C)nc(Nc3ccc(NC(C)=O)cc3)n2)cc1`, the growth inhibition was 65% (active) in assay [1] and 99% (active) in assay [4]. Also, the results for the inhibition in assay [2] and in assay [3] were 4% and -2%, respectively. The result in assay [5], in assay [6], in assay [7] and in assay [8] was inactive.

For the compound `COc1ccc(-c2nnc(Sc3ccc(C#N)c([N+](=O)[O-])c3)n2CCC(C)C)cc1`, the values for the growth inhibition in assay [1] and in assay [4] were 53% (active) and 89% (active), respectively. Moreover, the inhibition was 15% in assay [2] and 5% in assay [3]. Further, the outcome in assay [5], in assay [6], in assay [7] and in assay [8] was inactive.

As for `O=S(=O)(NC1CCN(c2ccnc3cc(Cl)ccc23)C1)c1cccs1` (stereo not given), the growth inhibition in assay [1] is 76% (active); in assay [4] it was 102% (active). The inhibition was 6% in assay [2] and -4% in assay [3]. Moreover, the outcome in assay [5], in assay [6], in assay [7] and in assay [8] was inactive.

With `CC(C)(C)c1ccc(OCCCON2C(N)=NC(N)=NC2(C)C)cc1`, the figures for the growth inhibition in assay [1] and in assay [4] were 76% (active) and 93% (active), respectively. Further, the inhibition in assay [2] was 77% (active); in assay [3], -4%. For the same compound, the outcome in assay [5], in assay [6], in assay [7] and in assay [8] was inactive.

`CCCCCCN1CCC(NCc2cccc3ccccc23)CC1`: the growth inhibition in assay [1] was 12%; in assay [4], 95% (active). Also, the inhibition in assay [2] is 21%; in assay [3], 0%. The result in assay [5], in assay [6], in assay [7] and in assay [8] was inactive.

For the compound `O=C(Nc1ccc(OC2CCN(Cc3ccccc3)C2)c(Cl)c1)c1cccs1` (stereo not given), the growth inhibition in assay [1] was 96% (active); in assay [4], 97% (active). Also, the inhibition was 13% in assay [2] and -2% in assay [3]. In addition, the result in assay [5], in assay [6], in assay [7] and in assay [8] was inactive.

In the case of `CCOC(=O)c1cn(CC)c2cc(OCc3ccccc3)ccc2c1=O`, the growth inhibition in assay [1] is 96% (active); in assay [4], 97% (active). The inhibition in assay [2] and in assay [3] was 2% each time. Also, the result in assay [5], in assay [6], in assay [7] and in assay [8] was inactive.

For `CN(C)CCNCc1cccc(-c2ccc3c(Nc4ccc(F)cc4Cl)ccnc3c2)c1`, the growth inhibition in assay [1] is 98% (active); in assay [4], 102% (active). Further, the inhibition is 17% in assay [2] and 1% in assay [3]. Further, the outcome in assay [5], in assay [6], in assay [7] and in assay [8] was inactive.

Turning to `Cc1ccc(NC(=O)NC2CCN(CCCCCNC(=O)[C@@H]3C[C@H]3c3ccc(Cl)c(Cl)c3)CC2)cc1`, the growth inhibition in assay [1] is 19%; in assay [4], 101% (active). Moreover, the inhibition in assay [2] is 35%; in assay [3], 1%. Moreover, the outcome in assay [5], in assay [6], in assay [7] and in assay [8] was inactive.

As to `NC1=NC(CCc2ccccc2)N(c2ccc(Cl)cc2)C(N)=N1` (stereo not given), the growth inhibition was 20% in assay [1] and 94% (active) in assay [4]. Further, the inhibition in assay [2] is 2%; in assay [3], -5%. For the same compound, the outcome in assay [5], in assay [6], in assay [7] and in assay [8] was inactive.

With `CN(c1ccc(NC(=O)c2ccc(F)cc2)cc1)C1CCN(Cc2cccc(F)c2)C1` (stereo not given), the growth inhibition was 74% (active) in assay [1] and 81% (active) in assay [4]. The inhibition in assay [2] is 3%; in assay [3], -2%. The result in assay [5], in assay [6], in assay [7] and in assay [8] was inactive.

Regarding `CC(C)c1ccc(CN(C)CCCCNC(=O)c2ccc(NC(=O)c3ccc(Cl)cc3)cc2)cc1`, the growth inhibition was 0% in assay [1] and 92% (active) in assay [4]. The inhibition in assay [2] is 17%; in assay [3], 0%. Besides, the result in assay [5], in assay [6], in assay [7] and in assay [8] was inactive.

For the compound `COc1ccc2c(NN=Cc3ccccc3[N+](=O)[O-])cc(C)nc2c1`, the results for the growth inhibition in assay [1] and in assay [4] were 100% (active) and 101% (active), respectively. The inhibition in assay [2] was 14%; in assay [3] it was -4%. The result in assay [5], in assay [6], in assay [7] and in assay [8] was inactive.

Turning to `COc1ccc(Nc2nccc(-c3c(-c4cccc(NC(=O)c5c(F)cccc5F)c4)nn4ccccc34)n2)cc1Cl`, the growth inhibition in assay [1] is 71% (active); in assay [4], 95% (active). The inhibition was 61% (active) in assay [2] and -1% in assay [3]. The result in assay [5], in assay [6], in assay [7] and in assay [8] was inactive.

With `C=C(C)C1CC=C(CN2CCC(N3CCc4cc(NC(=O)c5cc(C)on5)ccc43)C2)CC1` (stereo not given), the growth inhibition in assay [1] is 95% (active); in assay [4] it was 90% (active). Further, the values for the inhibition in assay [2] and in assay [3] were 26% and 0%, respectively. The result in assay [5], in assay [6], in assay [7] and in assay [8] was inactive.

As for `COc1ccc2nccc([C@@H](O)CN3CCC(NS(=O)(=O)c4cc5c(cc4Cl)SCC(=O)N5)CC3)c2c1`, the growth inhibition was 0% in assay [1] and 88% (active) in assay [4]. The inhibition was 5% in assay [2] and 0% in assay [3]. In addition, the result in assay [5], in assay [6], in assay [7] and in assay [8] was inactive.

Take `CO/C(=C\C=C\c1cc2cc(Cl)c(Cl)cc2[nH]1)C(=O)NCCCN1CCN(c2ccncc2)CC1`: the growth inhibition in assay [1] is 96% (active); in assay [4], 98% (active). The inhibition is 12% in assay [2] and 4% in assay [3]. The result in assay [5], in assay [6], in assay [7] and in assay [8] was inactive.

As for `O=C(Nc1ccc(Cl)c(C(F)(F)F)c1)c1ccc(C(=O)Nc2ccc(Cl)c(C(F)(F)F)c2)cc1`, the growth inhibition in assay [1] was 27%; in assay [4], 88% (active). Moreover, the inhibition was 9% in assay [2] and -2% in assay [3]. For the same compound, the result in assay [5], in assay [6], in assay [7] and in assay [8] was inactive.

As to `COc1ccc2c(c1)S(=O)(=O)N=C(N1CCCC1c1ccc(Cl)c(Cl)c1)N2C` (stereo not given), the growth inhibition in assay [1] was 19%; in assay [4] it was 89% (active). Besides, the inhibition in assay [2] is -2%; in assay [3], 0%. The result in assay [5], in assay [6], in assay [7] and in assay [8] was inactive.

On to `CC1(C)N=C(N)N=C(N)N1OCCCOc1cc(Cl)ccc1Cl`, for which the growth inhibition in assay [1] and in assay [4] was 96% (active) throughout. For the same compound, the inhibition in assay [2] was 64% (active); in assay [3] it was -1%. In addition, the result in assay [5], in assay [6], in assay [7] and in assay [8] was inactive.
